Key:
Assay in all cases: DAPPL (digital affinity profiling via proximity ligation, sequencing); 10 mM Tris-HCl pH 7.5, 50 mM NaCl, 1 mM DTT, 4% glycerol, room temperature, 30 min; GST-TFs on glutathione beads, 16-mer random dsDNA library, 0.1% formaldehyde crosslink after washing; high values mean tight binding
[1] = target: T1, FLI1 (Homo sapiens, UniProt Q01543 1-452); settings: protein: recombinant; tags: N-terminal GST; dsDNA, one strand shown
T1 sequence: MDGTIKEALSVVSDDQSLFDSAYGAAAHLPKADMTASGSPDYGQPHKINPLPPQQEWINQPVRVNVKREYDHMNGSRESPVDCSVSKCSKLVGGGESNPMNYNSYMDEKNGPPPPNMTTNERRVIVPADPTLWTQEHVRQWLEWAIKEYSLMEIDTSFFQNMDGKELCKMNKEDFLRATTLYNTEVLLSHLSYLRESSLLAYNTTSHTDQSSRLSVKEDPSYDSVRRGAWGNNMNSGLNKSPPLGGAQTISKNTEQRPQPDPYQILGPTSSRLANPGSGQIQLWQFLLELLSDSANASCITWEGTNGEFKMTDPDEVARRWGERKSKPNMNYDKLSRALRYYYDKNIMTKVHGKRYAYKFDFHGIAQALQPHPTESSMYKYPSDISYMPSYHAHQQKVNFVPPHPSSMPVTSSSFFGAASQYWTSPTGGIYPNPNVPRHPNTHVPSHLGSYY
In short: (§1)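 GST fusions of human transcription factors were expressed in yeast and captured with glutathione beads. Once given DNA barcodes and pooled alongside a tag-only sample, they were incubated for 30 min at room temperature with 200 nmole of a random double-stranded 16-mer DNA library in Tris/NaCl/DTT/glycerol buffer, then washed, crosslinked (0.1% formaldehyde), proximity-ligated, PCR-amplified and sequenced on an Illumina NextSeq500. The binding signal of each hexamer is its read frequency for a factor divided by its frequency for the tag-only sample.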

[2] = target: T2, ELK1 (Homo sapiens, UniProt P19419 1-428); settings: protein: recombinant; tags: N-terminal GST; dsDNA, one strand shown
T2 sequence: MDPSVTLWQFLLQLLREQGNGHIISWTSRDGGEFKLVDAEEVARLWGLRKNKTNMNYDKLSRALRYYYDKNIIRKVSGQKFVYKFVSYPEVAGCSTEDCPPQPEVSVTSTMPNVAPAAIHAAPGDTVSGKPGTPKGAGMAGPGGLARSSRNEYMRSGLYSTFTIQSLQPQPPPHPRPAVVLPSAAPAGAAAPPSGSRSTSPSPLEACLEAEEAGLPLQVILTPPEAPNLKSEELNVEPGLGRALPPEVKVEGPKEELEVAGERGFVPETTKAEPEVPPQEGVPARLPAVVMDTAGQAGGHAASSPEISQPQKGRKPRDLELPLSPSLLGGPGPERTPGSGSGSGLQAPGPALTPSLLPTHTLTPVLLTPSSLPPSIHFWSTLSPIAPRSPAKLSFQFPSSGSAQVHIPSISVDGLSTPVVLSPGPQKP
In short: as §1

[3] = target: T3, GABPA (Homo sapiens, UniProt Q06546 1-454); settings: protein: recombinant; tags: N-terminal GST; dsDNA, one strand shown
T3 sequence: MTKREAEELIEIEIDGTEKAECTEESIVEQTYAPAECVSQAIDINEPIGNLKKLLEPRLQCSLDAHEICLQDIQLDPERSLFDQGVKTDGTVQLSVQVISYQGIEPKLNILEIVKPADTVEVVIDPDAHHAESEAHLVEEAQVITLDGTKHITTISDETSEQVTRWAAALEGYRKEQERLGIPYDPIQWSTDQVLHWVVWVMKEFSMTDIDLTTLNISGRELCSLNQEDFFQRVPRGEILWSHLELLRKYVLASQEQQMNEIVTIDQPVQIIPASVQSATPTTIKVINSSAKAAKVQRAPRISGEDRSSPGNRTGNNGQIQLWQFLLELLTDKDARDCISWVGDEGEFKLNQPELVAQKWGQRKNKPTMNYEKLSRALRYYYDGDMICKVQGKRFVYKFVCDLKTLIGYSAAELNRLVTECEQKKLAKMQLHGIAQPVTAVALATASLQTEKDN
In short: as §1

[4] = target: T4, ERG (Homo sapiens, UniProt P11308 1-479); settings: protein: recombinant; tags: N-terminal GST; dsDNA, one strand shown
T4 sequence: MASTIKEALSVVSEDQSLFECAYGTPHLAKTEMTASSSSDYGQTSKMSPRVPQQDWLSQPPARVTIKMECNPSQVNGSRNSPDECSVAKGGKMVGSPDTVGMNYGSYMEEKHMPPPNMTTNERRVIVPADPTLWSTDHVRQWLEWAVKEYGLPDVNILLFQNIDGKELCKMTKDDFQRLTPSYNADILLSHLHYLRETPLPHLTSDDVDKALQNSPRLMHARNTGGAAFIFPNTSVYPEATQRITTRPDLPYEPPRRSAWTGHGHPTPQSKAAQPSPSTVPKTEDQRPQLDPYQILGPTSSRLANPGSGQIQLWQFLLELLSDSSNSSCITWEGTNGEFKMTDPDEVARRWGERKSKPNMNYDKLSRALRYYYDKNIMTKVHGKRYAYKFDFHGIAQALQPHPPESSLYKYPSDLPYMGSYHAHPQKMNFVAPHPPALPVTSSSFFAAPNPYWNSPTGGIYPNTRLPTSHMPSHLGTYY
In short: as §1

[5] = target: ELF1 (Homo sapiens, UniProt P32519 1-619); settings: protein: recombinant; tags: N-terminal GST; dsDNA, one strand shown
Sequence of ELF1 (P32519 whole entry): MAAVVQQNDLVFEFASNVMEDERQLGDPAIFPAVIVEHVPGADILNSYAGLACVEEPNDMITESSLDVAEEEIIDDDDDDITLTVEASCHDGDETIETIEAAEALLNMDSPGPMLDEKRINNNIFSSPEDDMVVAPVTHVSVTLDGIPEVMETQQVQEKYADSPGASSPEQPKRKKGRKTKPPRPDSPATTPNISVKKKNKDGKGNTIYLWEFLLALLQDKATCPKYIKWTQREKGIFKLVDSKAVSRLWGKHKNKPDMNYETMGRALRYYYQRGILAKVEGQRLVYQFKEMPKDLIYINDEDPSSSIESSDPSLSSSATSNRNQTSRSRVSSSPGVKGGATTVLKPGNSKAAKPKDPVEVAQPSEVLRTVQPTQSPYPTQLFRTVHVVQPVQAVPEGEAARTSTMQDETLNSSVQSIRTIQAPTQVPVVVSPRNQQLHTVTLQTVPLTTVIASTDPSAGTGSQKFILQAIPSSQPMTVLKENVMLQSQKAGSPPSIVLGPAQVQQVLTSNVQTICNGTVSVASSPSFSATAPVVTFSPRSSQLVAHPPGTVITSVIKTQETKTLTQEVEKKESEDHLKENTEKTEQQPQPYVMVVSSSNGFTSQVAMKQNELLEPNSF
In short: as §1

[6] = target: T5, EHF (Homo sapiens, UniProt Q9NZC4 1-300); settings: protein: recombinant; tags: N-terminal GST; dsDNA, one strand shown
T5 sequence: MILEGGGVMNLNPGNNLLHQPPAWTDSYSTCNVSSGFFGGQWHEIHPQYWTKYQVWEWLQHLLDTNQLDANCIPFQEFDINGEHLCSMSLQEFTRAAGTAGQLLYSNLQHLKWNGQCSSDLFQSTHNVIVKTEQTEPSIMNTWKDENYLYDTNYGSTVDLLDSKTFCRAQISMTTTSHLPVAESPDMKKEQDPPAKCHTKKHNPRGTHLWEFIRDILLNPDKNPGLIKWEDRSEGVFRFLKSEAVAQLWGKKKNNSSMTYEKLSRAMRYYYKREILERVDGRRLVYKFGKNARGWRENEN
In short: as §1

[7] = target: SPI1 (Homo sapiens, UniProt P17947 1-270); settings: protein: recombinant; tags: N-terminal GST; dsDNA, one strand shown
In short: as §1

[8] = target: SPIB (Homo sapiens, UniProt Q01892 1-262); settings: protein: recombinant; tags: N-terminal GST; dsDNA, one strand shown
Sequence of SPIB (Q01892 whole entry): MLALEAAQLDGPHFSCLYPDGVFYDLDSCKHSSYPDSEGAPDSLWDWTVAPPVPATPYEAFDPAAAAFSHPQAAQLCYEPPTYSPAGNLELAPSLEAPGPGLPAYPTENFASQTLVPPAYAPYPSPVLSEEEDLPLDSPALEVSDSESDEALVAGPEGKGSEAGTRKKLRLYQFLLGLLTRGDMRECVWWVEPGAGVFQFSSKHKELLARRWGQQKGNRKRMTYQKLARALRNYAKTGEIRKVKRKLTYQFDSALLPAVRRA
In short: as §1

[9] = target: T6, ELK3 (Homo sapiens, UniProt P41970 1-407); settings: protein: recombinant; tags: N-terminal GST; dsDNA, one strand shown
T6 sequence: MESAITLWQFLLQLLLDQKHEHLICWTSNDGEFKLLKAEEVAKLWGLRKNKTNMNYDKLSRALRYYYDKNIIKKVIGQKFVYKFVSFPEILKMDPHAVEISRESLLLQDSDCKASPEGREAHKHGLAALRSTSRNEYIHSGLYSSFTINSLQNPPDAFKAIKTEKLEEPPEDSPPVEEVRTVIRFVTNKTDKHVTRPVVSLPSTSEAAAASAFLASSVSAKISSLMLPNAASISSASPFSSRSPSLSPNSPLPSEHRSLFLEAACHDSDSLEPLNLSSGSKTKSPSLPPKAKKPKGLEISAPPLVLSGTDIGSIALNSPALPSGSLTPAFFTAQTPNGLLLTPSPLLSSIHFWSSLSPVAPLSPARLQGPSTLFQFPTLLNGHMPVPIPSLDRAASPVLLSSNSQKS
In short: as §1

[10] = target: T7, FEV (Homo sapiens, UniProt Q99581 1-238); settings: protein: recombinant; tags: N-terminal GST; dsDNA, one strand shown
T7 sequence: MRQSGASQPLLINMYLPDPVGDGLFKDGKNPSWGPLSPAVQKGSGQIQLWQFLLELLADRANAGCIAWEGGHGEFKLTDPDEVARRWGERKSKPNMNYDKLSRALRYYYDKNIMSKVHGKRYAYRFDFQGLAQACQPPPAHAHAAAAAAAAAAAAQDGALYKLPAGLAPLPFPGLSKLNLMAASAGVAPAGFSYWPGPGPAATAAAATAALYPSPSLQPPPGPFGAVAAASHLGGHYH
In short: as §1

[11] = target: ETV5 (Homo sapiens, UniProt P41161 1-510); settings: protein: recombinant; tags: N-terminal GST; dsDNA, one strand shown
Sequence of ETV5 (P41161 whole entry): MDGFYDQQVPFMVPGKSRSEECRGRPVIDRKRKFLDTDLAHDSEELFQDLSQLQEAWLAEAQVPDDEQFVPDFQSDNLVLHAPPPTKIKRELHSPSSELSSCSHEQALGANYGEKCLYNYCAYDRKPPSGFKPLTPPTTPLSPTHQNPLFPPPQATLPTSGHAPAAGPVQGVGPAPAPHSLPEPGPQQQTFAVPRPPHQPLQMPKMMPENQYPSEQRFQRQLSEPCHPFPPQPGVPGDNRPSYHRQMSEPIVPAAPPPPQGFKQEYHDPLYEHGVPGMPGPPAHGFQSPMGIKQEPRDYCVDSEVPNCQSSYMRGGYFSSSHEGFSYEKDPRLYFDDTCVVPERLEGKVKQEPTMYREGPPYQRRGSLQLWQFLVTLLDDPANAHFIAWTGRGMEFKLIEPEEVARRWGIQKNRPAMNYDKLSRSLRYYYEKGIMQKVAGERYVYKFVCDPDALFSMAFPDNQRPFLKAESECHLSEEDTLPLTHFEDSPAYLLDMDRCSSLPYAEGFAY
In short: as §1

[12] = target: HSF1 (Homo sapiens, UniProt Q00613 1-529); settings: protein: recombinant; tags: N-terminal GST; chain copies: 3; dsDNA, one strand shown
Sequence of HSF1 (Q00613 whole entry): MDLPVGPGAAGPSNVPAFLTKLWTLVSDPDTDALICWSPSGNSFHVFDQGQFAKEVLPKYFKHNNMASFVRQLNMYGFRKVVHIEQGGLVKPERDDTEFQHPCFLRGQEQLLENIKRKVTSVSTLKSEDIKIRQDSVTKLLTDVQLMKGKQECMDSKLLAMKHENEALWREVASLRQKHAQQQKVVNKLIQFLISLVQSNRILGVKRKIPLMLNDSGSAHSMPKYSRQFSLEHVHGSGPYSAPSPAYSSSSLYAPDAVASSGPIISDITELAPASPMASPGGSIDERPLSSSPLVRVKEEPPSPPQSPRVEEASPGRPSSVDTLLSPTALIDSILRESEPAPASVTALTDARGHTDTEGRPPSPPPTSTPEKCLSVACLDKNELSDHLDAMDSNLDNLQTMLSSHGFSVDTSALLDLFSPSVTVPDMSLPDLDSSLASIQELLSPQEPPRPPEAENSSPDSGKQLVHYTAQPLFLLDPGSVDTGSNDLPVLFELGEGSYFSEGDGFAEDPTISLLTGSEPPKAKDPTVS
In short: as §1

[13] = target: T8, SPIC (Homo sapiens, UniProt Q8N5J4 1-248); settings: protein: recombinant; tags: N-terminal GST; dsDNA, one strand shown
T8 sequence: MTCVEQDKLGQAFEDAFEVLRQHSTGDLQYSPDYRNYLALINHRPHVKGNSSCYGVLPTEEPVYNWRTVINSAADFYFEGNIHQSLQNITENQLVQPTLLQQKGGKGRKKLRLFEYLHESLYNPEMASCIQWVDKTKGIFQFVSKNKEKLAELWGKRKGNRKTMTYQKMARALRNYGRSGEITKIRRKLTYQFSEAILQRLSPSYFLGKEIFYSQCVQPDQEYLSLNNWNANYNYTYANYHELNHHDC
In short: as §1

[14] = target: ELF4 (Homo sapiens, UniProt Q99607 1-663); settings: protein: recombinant; tags: N-terminal GST; dsDNA, one strand shown
Sequence of ELF4 (Q99607 whole entry): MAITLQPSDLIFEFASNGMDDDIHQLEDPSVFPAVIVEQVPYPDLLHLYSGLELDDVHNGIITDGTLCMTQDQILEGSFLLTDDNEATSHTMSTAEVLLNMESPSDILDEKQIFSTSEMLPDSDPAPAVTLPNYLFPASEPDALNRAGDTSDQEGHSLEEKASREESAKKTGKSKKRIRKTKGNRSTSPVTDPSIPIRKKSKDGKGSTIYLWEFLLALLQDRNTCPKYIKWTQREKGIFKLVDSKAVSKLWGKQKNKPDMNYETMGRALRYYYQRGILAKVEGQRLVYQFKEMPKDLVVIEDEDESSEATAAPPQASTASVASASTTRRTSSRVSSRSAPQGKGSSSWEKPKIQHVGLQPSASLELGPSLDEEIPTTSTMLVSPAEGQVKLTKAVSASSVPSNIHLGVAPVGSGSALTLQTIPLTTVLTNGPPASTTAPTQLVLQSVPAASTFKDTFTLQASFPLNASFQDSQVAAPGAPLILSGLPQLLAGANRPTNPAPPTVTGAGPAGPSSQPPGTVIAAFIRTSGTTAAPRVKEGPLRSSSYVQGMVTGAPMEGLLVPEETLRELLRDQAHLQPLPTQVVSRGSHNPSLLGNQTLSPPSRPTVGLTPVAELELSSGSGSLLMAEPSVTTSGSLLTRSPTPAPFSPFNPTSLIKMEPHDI
In short: as §1

[15] = target: T9, ELK4 (Homo sapiens, UniProt P28324-2 1-405); settings: protein: recombinant; tags: N-terminal GST; dsDNA, one strand shown
T9 sequence: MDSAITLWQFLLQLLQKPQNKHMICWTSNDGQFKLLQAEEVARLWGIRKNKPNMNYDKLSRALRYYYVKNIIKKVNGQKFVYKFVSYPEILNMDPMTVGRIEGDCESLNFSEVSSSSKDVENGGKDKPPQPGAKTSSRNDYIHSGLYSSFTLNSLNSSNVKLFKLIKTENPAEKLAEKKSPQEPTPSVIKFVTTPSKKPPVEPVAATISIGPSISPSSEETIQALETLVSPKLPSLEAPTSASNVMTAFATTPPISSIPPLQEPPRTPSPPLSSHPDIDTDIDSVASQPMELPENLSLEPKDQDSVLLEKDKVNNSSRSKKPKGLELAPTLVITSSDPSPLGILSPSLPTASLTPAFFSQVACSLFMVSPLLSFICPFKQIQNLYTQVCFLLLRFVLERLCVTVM
In short: as §1

[16] = target: T10, ETV2 (Homo sapiens, UniProt O00321 1-342); settings: protein: recombinant; tags: N-terminal GST; dsDNA, one strand shown
T10 sequence: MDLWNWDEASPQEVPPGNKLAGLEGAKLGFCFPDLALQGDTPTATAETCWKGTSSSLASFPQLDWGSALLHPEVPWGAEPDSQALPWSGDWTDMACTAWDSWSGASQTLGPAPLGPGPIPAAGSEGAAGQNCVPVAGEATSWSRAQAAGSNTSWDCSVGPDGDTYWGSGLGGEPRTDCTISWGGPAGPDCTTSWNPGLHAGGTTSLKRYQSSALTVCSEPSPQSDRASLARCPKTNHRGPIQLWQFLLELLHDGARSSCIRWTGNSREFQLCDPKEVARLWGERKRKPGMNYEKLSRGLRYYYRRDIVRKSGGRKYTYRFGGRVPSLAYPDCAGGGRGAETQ
In short: as §1

[17] = target: T11, ELF3 (Homo sapiens, UniProt P78545 1-371); settings: protein: recombinant; tags: N-terminal GST; dsDNA, one strand shown
T11 sequence: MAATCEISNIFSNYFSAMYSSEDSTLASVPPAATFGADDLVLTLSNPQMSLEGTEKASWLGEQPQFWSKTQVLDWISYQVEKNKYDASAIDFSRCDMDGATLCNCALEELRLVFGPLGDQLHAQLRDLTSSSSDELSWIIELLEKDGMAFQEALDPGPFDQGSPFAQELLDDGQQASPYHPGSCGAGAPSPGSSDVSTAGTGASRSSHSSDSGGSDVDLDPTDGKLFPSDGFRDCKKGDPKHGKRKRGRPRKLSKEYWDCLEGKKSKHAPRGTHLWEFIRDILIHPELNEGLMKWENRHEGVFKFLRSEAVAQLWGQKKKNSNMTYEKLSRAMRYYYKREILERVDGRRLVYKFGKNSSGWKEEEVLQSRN
In short: as §1

[18] = target: CRX (Homo sapiens, UniProt O43186 1-299); settings: protein: recombinant; tags: N-terminal GST; dsDNA, one strand shown
Sequence of CRX (O43186 whole entry): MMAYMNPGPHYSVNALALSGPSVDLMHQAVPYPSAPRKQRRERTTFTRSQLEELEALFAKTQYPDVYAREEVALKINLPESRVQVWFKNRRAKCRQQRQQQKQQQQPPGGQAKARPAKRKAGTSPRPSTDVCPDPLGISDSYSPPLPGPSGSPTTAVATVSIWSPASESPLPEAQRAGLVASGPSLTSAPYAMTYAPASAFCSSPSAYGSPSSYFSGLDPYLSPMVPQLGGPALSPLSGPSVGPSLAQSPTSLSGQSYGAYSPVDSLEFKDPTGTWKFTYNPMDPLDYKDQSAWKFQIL
In short: as §1

[19] = target: ETV1 (Homo sapiens, UniProt P50549 1-477); settings: protein: recombinant; tags: N-terminal GST; dsDNA, one strand shown
Sequence of ETV1 (P50549 whole entry): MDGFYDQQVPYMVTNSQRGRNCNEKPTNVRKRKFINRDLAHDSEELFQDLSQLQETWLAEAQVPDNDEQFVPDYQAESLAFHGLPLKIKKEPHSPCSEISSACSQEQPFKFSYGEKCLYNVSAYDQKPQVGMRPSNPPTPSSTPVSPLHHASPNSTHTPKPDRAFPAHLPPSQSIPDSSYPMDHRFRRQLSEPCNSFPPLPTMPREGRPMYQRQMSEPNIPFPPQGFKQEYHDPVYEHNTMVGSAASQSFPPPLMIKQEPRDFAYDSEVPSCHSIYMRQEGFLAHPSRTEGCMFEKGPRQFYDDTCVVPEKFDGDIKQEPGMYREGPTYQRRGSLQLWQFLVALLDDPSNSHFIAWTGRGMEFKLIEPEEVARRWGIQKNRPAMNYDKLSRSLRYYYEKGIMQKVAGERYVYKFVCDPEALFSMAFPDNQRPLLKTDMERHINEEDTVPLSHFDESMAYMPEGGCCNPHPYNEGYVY
In short: as §1

AATGAT
binding signal [1]: 1.08 fold enrichment (6-mer frequency, TF over GST control)
binding signal [2]: 1.22 fold enrichment (6-mer frequency, TF over GST control)
binding signal [3]: 1.15 fold enrichment (6-mer frequency, TF over GST control)
binding signal [4]: 1.14 fold enrichment (6-mer frequency, TF over GST control)
binding signal [5]: 1.19 fold enrichment (6-mer frequency, TF over GST control)
binding signal [6]: 1.2 fold enrichment (6-mer frequency, TF over GST control)
binding signal [7]: 1.16 fold enrichment (6-mer frequency, TF over GST control)
binding signal [8]: 1.12 fold enrichment (6-mer frequency, TF over GST control)
binding signal [9]: 1.19 fold enrichment (6-mer frequency, TF over GST control)
binding signal [10]: 1.18 fold enrichment (6-mer frequency, TF over GST control)
binding signal [11]: 1.14 fold enrichment (6-mer frequency, TF over GST control)
binding signal [12]: 1.25 fold enrichment (6-mer frequency, TF over GST control)
binding signal [13]: 1.1 fold enrichment (6-mer frequency, TF over GST control)
binding signal [14]: 1.17 fold enrichment (6-mer frequency, TF over GST control)
binding signal [15]: 1.25 fold enrichment (6-mer frequency, TF over GST control)
binding signal [16]: 1.21 fold enrichment (6-mer frequency, TF over GST control)
binding signal [17]: 1.17 fold enrichment (6-mer frequency, TF over GST control)
binding signal [18]: 1.37 fold enrichment (6-mer frequency, TF over GST control)
binding signal [19]: 1.07 fold enrichment (6-mer frequency, TF over GST control)

— publication PMC7862700, “An all-to-all approach to the identification of sequence-specific readers for epigenetic DNA modifications on cytosine”
